Source: PubChem BioAssay AID598 (SRMLSC, 2007)
Hit rate of the full screen: of about 85,000 compounds, about 5,100 (6%) were called active. This is one part of a sample in which actives are shown more often than they occur. A number with no mark means an inactive call.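 The calls were made as follows: active = viability at or below 40%; inactive = viability above 40%.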

Test: proliferation blockers of H69AR lung cancer cells, primary screen, cell-based, human, 86K library (AID 598);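 also: multidrug resistant small cell line overexpressing MRP-1 efflux transporter; 100% = mean luminescence of untreated control wells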
Conditions: H69AR lung tumor viability, ATP luminescence, 72 h; at 10 µM; stronger effect = lower value
`Cc1cccc(-c2nc3c(c(SCC(=O)N4CCOCC4)n2)CCCC3)c1` showed a viability of 70.3%. With `Cc1ccc(Nc2nc(CSc3nnnn3-c3ccccc3)cc(=O)[nH]2)cc1` the viability was 23.1% (active). For `Cc1csc(NC(=O)NC2(C(F)(F)F)Oc3ccccc3O2)n1`, the viability was 22.9% (active). Compound `CCN1C(=O)/C(=C2/Sc3ccc(OC)cc3N2C)SC1=Nc1ccc(C)cc1` has a viability of 66.1%. `Cc1ccc(C)c(NC2=NCC(=O)N2c2ccc3c(c2)OCCO3)c1` gave a viability of 100%. With `Oc1c(Cl)cc(Cl)c(Cl)c1Cc1c(O)c(Cl)cc(Cl)c1Cl` the viability was 13.5% (active). In the case of `Cc1cc(N/C=C\C(=O)c2ccc(Cl)c(Cl)c2)no1`, the viability is reported as 84.8%. For `CC(C)N1C(=S)SC(C)(C)C1n1oc(=O)n(-c2ccc(Cl)c(Cl)c2)c1=O` (centres undefined), the viability was 97.1%. For `COc1cccc(-c2nnc(NC(=O)c3ccc(S(=O)(=O)N(CC(C)C)CC(C)C)cc3)o2)c1`, the viability was 13.2% (active). `CCOc1ccc(CN(Cc2ccco2)S(=O)(=O)c2ccc(-n3cnnn3)c(OC)c2)cc1` showed a viability of 66.6%. Compound `COC(=O)c1ccccc1NC(=O)CN(Cc1ccc(Cl)cc1)S(C)(=O)=O` has a viability of 60.9%. With `Cc1ccc(-c2csc(SCC(=O)Nc3cc(C)on3)n2)cc1` the viability was 87.9%. With `CCN(c1ccccc1)S(=O)(=O)c1ccc(NC(=O)C(C)(C)C)cc1` the viability was 34.8% (active). Work on `CCOc1cccc(-c2nnc3sc(COc4ccc(OC)cc4)nn23)c1` yielded a viability of 51.3%. `Cc1cnc(NC(=O)CSc2nnc(C)s2)s1` showed a viability of 81.4%. `CCOc1ccccc1Nc1nnc(SCC(=O)Nc2cc(C)on2)s1` showed a viability of 71.1%. With `O=C(Nc1ccc(F)c(Cl)c1)C1CCN(S(=O)(=O)c2cccnc2)CC1` the viability was 71.8%. For `CCCCCCc1cc2cc(-c3nnc(-c4cccc(OC)c4)o3)c(=O)oc2cc1O`, the viability was 2.32% (active). With `c1ccc(-c2nc(NCc3ccco3)c3ccccc3n2)cc1` the viability was 87.9%. `Cc1nc(-c2ccc(NC(=O)c3cccs3)cc2)cs1` showed a viability of 70.7%. `CCC1(C)Cc2c(sc3nc(SC)nc(N)c23)CO1` (centres undefined) gave a viability of 62.6%. With `CCCn1nnc2sc3c(c2c1=O)CCC(C)C3` (centres undefined) the viability was 96.7%. Work on `CN(c1nc2ccccc2n2c(-c3ccco3)nnc12)S(=O)(=O)c1ccccc1` yielded a viability of 96.1%. Compound `O=C(Nc1ccc(-c2nnc(-c3ccccc3)o2)cc1)C1CCCO1` (centres undefined) has a viability of 86%. Work on `Cc1cc(C)c2[nH]c(=O)c(C(c3nnnn3Cc3ccc4c(c3)OCO4)N3CCCC3)cc2c1` (centres undefined) yielded a viability of 68.1%. Work on `COc1ccc(CN(CC(=O)NC2CCCC2)C(=O)CCC(=O)Nc2cc(C)on2)cc1` yielded a viability of 96.3%. `COc1ccccc1CNS(=O)(=O)c1ccc(C)cc1` showed a viability of 86.8%. `O=C(Nc1ccccc1)c1ccc2c(c1)OCO2` showed a viability of 82.3%. In the case of `FC(F)(F)c1cc(-c2ccco2)nc(NCc2ccc(Cl)cc2)n1`, the viability is reported as 101%. In the case of `COc1ccc(NC(=O)/C(Cl)=C(/Cl)S(=O)Cc2ccc(C)cc2)cn1` (centres undefined), the viability is reported as 0.7% (active). `COC(=O)Nc1ncc(CN2CCCCC2)s1` showed a viability of 92.5%. For `N#CC1=C(N)Oc2c(sc3ccccc23)C1c1ccco1` (centres undefined), the viability was 14.4% (active). For `C=CCn1c(CSc2nc3ccccc3s2)nnc1SCC(=O)NCc1ccco1`, the viability was 54.6%. In the case of `CN1CCN(CC(=O)Nc2sc3c(c2C#N)CCC(C(C)(C)C)C3)CC1` (centres undefined), the viability is reported as 2.42% (active). `Cc1ccc(CN2CCN(/N=C/c3ccco3)CC2)c(C)c1` showed a viability of 106%. For `COC(=O)c1ccccc1NC(=O)Cc1ccccc1OC`, the viability was 94.2%. Compound `COc1ccc(CN2CCCCC2C)cc1OC` (centres undefined) has a viability of 105%. For `O=C(CSc1nnc(-c2cccs2)n1Cc1ccccc1)N1CCc2ccccc2C1`, the viability was 29.9% (active). With `O=C(c1ccc(Cl)c(Cl)c1)N1CCCC1` the viability was 95.3%. Work on `Cn1c(=O)c2c(ncn2CC(COCc2ccccc2Cl)OCc2ccccc2Cl)n(C)c1=O` (centres undefined) yielded a viability of 77.7%. In the case of `CCOC(=O)N1CCC(NC(=O)c2ccc3nc(N4CCOCC4)sc3c2)CC1`, the viability is reported as 95.7%. For `COc1ccccc1-n1nnnc1S(=O)(=O)Cc1ccc(Cl)cc1`, the viability was 1.36% (active). In the case of `Cc1ccc(-n2c(SCC(=O)NCc3ccc4c(c3)OCO4)nnc2-c2cccnc2)c(C)c1`, the viability is reported as 35.1% (active). In the case of `COc1ccc(-c2nc(-c3ccccc3)no2)c(OC)c1`, the viability is reported as 69.4%. For `CCOc1ccc(N=C2NC(=O)S/C2=C\c2ccc(O)cc2)cc1`, the viability was 47.5%. `CCOC(=O)C1CCc2nc3ccccc3c(=O)n21` (centres undefined) showed a viability of 96.6%. For `Cc1ccc(SCC(=O)Nc2ncc(C)s2)cc1`, the viability was 94.5%. With `Cc1ccc(S(=O)(=O)NC(=O)N2CCCC(C)(C)C2)cc1` the viability was 91%. Work on `Cc1cc2nc(C)n(CCCNC(=O)Nc3ccccc3)c2cc1C` yielded a viability of 91.7%. In the case of `CCCCOc1ccc(C(=O)NCc2ccncc2)cc1`, the viability is reported as 78.5%. Work on `CN1CCN(c2nc3c(c(=O)[nH]c(=O)n3C)n2Cc2cccc3ccccc23)CC1` yielded a viability of 71.9%. `COCCOC(=O)C1=C(C)NC(=O)CC1c1cc2c(cc1Br)OCO2` (centres undefined) gave a viability of 97.1%. Compound `COc1ccc(C)cc1S(=O)(=O)NCCc1ccccc1` has a viability of 96%. `Cc1nn(CC(=O)Nc2ccc3c(c2)nc(CN2CCCCC2)n3C)c(=O)c2ccccc12` gave a viability of 104%. For `Cc1cc(=O)oc2cc(NC(=O)C3CC(=O)N(Cc4ccccc4)C3)ccc12` (centres undefined), the viability was 96.1%. In the case of `Cc1cccc(N2CCN(C(=O)c3cc4c(=O)[nH]c5ccccc5c4n3C)CC2)c1C`, the viability is reported as 36% (active). With `O=C(NCCc1ccccc1)c1ccc(OCCOc2ccccc2)cc1` the viability was 87.8%. For `C=C(C)CSc1nc(N)c2c3c(sc2n1)CCC3`, the viability was 92.1%. `CCN1C(=O)/C(=C2\SC(N3CCCCC3)=NC2=O)c2ccccc21` showed a viability of 67.4%. Work on `Nc1c(C(=O)NCc2ccccc2)sc2nc3c(cc12)C(=O)CCC3` yielded a viability of 65.5%. Work on `O=C(NC1CCC(O)CC1)c1ccc(S(=O)(=O)NCc2ccco2)cc1` (centres undefined) yielded a viability of 96.7%. For `OC(COc1ccccc1)Cn1cc(Br)cn1` (centres undefined), the viability was 109%. For `Nc1c(C(=O)NCc2ccccc2)nnn1Cc1cccc(Cl)c1`, the viability was 26.7% (active). For `CC(C)C(NC(=O)c1ccc(Cl)cc1)C(=O)O` (centres undefined), the viability was 111%. For `Cc1ccc(S(=O)(=O)Oc2ccc(/C=N/NC(=O)c3c(Cl)cnn3C)cc2)cc1`, the viability was 79.2%. In the case of `COc1ccc(CN2CN(C(C)C)CSC2=S)cc1`, the viability is reported as 0.67% (active). In the case of `O=C(OC1CCCCC1=O)c1cccc(S(=O)(=O)NCc2ccccc2)c1` (centres undefined), the viability is reported as 68.2%. For `OC(CN=c1sc2ccccc2n1CC(O)COc1ccccc1)COc1ccccc1` (centres undefined), the viability was 23.3% (active). For `CC(C)c1ccc(OCC(O)Cn2cnc3ccccc32)cc1` (centres undefined), the viability was 82.6%. With `COn1c(=O)c(=O)n(OC)c2ccccc21` the viability was 97.1%. For `COc1ccc(S(=O)(=O)Nc2ccc3oc(C)c(C(C)=O)c3c2)cc1`, the viability was 18.7% (active). `CCOc1ccc(S(=O)(=O)NCCSc2ccccc2)cc1` showed a viability of 105%. For `Cc1noc(COc2ccccc2OCc2onc(C)c2Cl)c1Cl`, the viability was 93.3%. `O=C1c2ccccc2S(=O)(=O)N1CC(O)Cn1c2ccccc2c2ccccc21` (centres undefined) showed a viability of 92.4%. `Cc1ccc(-n2c(SCC(=O)Nc3ccc4c(c3)OCO4)nnc2-c2ccccn2)cc1` showed a viability of 65.9%. `CCCOn1c(-n2nc(C)cc2C)nc2ccccc2c1=O` showed a viability of 93.8%. For `CCn1c2ccccc2c2cc(NC(=S)N3CCOCC3)ccc21`, the viability was 20.1% (active). For `Cc1ccc2cc(CCNC(=O)c3c(-c4ccccc4Cl)noc3C)c(=O)[nH]c2c1`, the viability was 86.2%. Work on `Cc1cccc(N2C(=O)c3cccnc3C2=O)c1` yielded a viability of 92.3%. `CC(=O)OC(C(=O)NC1CCCCC1)c1ccccc1` (centres undefined) gave a viability of 92.1%. With `CCOc1c(Br)cc(/C=C2\C(=O)N(CCC#N)N=C2C)cc1OC` the viability was 26.2% (active). For `Cc1nc(NNC(=O)c2ccccc2)cc(-c2ccccc2)n1`, the viability was 91.7%. With `O=C1N=C(N2CCCC2)S/C1=C\c1cccc(Br)c1` the viability was 36.9% (active). Work on `COc1ccc(-c2nnc(SCC(=O)c3ccco3)n2-c2ccccc2)cc1` yielded a viability of 91.9%. With `Cc1noc(C)c1S(=O)(=O)N(CC(=O)Nc1ccc2c(c1)OCCO2)c1ccc(C(C)C)cc1` the viability was 56.8%. For `CCOC(=O)Cn1c(N)c(C(=O)OC)sc1=S`, the viability was 105%. For `COc1ccccc1N1CCN(C(=O)c2cn(-c3ccccc3)nc2-c2cccnc2)CC1`, the viability was 21.9% (active). Compound `Cc1cc(C)c2cc(CN(Cc3nnnn3Cc3ccc(F)cc3)C3CCCC3)c(=O)[nH]c2c1` has a viability of 64.6%. With `COc1ccc(C2CC(c3ccc(C)cc3)Nc3ncnn32)cc1` (centres undefined) the viability was 91.5%. Compound `COC(=O)CSc1nc(C)c2ccc(OC)cc2n1` has a viability of 86.5%. In the case of `CCCc1nc2ccccc2c(C(=O)OCC(=O)c2ccc3c(c2)NC(=O)CO3)c1CC`, the viability is reported as 43.2%. In the case of `COc1cc(S(=O)(=O)N(Cc2cccs2)C2CC2)ccc1-n1cnnn1`, the viability is reported as 68%. Work on `Cc1nc(NCCN)c(C#N)c2c1COC(C)(C)C2` yielded a viability of 85%. In the case of `CC1CN(S(=O)(=O)c2ccccc2)C(C)CN1S(=O)(=O)c1ccccc1` (centres undefined), the viability is reported as 101%. In the case of `COc1ccc(C(C#N)Nc2ccc(C)cc2)cc1` (centres undefined), the viability is reported as 89.5%. `O=C(CCn1c(SCC(=O)c2ccccc2)nc2ccccc2c1=O)NCc1ccc(F)cc1` gave a viability of 97.6%. With `CCOC(=O)c1c(C)oc2ccc(OCC(=O)N(CC)CC)cc12` the viability was 38.9% (active). For `CCOC(=O)N1CCN(CC(=O)Nc2cc(C)nn2-c2nc3ccccc3s2)CC1`, the viability was 4.45% (active). For `CC(C)Cn1c(CN(Cc2ccccc2)Cc2ccccc2)nc2c1c(=O)n(C)c(=O)n2C`, the viability was 61.6%.
